Compound activity: PubChem BioAssay, The Scripps Research Institute Molecular Screening Center
Compounds with a hit are over-represented: about 4.1% of the library has one in this group of screens.
ssDAF12 agonist = S. stercoralis DAF-12 activation, primary screen | HEK293 ssDAF-12/GRIP1 lit1-tk-luc reporter, luminescence; % of 3 µM dafachronic acid response | activation, % at 6.8 µM | 370,000 compounds, 1% hits;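 active means activation above the mean over all tested compounds plus 3 SD, cut at about 0.9% in these data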
DAX1 inh-1 = inhibits human nuclear receptor DAX1 | P51843 | 340,000 compounds, 0.99% hits | HEK293 Gal4-DAX1 luciferase reporter, luminescence | inhibition, % at 6.75 µM;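 active means inhibition above the mean over all tested compounds plus 3 SD, cut at about 4.2% in these data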;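 further: inhibition shows as a rise in luminescence from relieved DAX1 repression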
Target sequence (P51843 207-470 limits assumed): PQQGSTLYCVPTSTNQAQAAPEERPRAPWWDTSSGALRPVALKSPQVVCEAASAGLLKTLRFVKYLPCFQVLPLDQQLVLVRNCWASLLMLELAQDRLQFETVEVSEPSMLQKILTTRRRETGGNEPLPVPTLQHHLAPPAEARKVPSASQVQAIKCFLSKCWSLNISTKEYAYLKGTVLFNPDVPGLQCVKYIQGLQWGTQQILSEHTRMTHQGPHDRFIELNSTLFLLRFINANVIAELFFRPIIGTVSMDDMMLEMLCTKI
hcDAF-12 act = H. contortus DAF-12 activation, primary screen | HEK293 hcDAF-12 lit1-tk-luc reporter, luminescence; 0% DMSO, 100% Δ7-dafachronic acid | activation, % at 6.8 µM | 370,000 compounds, 1.4% hits | AID 652067;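 active means activation above the mean of all tested compounds plus 3 SD, cut at about 5.5% in these data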
hgDAF-12 ag = hgDAF-12 agonism, primary luciferase screen | HEK293 GAL4-hgDAF12 UAS-luciferase reporter, agonist luminescence; normalized to butyrate control | AID 687014 | activation, % at 6.8 µM | 370,000 compounds, 1.8% hits;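 active means activation above a cutoff set at the mean of all screened compounds plus 3 SD, cut at about 10% in these data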
DAX1 inh-2 = inhibitors of DAX1 repression of SF-1 activated StAR promoter; HEK293T StAR-luciferase reporter, SF-1/DAX-1 repression relief; inhibition, % at 6.8 µM; 370,000 compounds, 1.1% hits; AID 652010;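 active means inhibition above the mean over all tested compounds plus 3 SD, cut at about 3.6% in these data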;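 further: higher inhibition means more luminescence from relief of DAX-1 repression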
Each line names hits and unclear results; the compound was inactive in the other large screens.

Cc1cc(C)c2c(CN3CCC(C)CC3)cc(=O)oc2c1C	DAX1 inh-1 4.8
CCCCn1c(N)c(N(CC)C(=O)c2ccco2)c(=O)[nH]c1=O	none
COc1ccccc1CCc1nnc(CCC(=O)N(C)Cc2cccc3cnccc23)o1	hgDAF-12 ag 11.0
COc1ccc(-c2cc(C(=O)Nc3ccc(C)c(C)c3)no2)cc1	none
CC(=O)c1csc(COc2ccc(Cl)cc2)n1	DAX1 inh-1 9.3
CCCNC(=S)N1CCC(C(=O)c2ccc(F)cc2)CC1	none
O=C(NC1CC2CCCC(C1)N2C(=O)NC1CCCCC1)c1ccc(F)cc1 (configuration not stated)	none
C[C@H]1[C@@H](NC(=O)Cc2ccsc2)CC[C@@]23CCCN2C(=O)CCC[C@@H]13	ssDAF12 agonist 2.6 (no result: DAX1 inh-1, DAX1 inh-2)
CC(C)(C)c1cc(NCCCn2ccnc2)n2ncc(-c3ccccc3)c2n1	hgDAF-12 ag 11.7 (no result: DAX1 inh-1)
CC(=O)c1sc(NC(=O)C(C)(C)C)nc1C	none
CCN1CCCCC(NC(=O)c2cc(OC)c(OC)c(OC)c2)C1=O (configuration not stated)	none (no result: DAX1 inh-1)
Cc1ccccc1Cn1c(=O)n(-c2ccccc2)c(=O)c2ccc(C(=O)NCc3ccco3)cc21	DAX1 inh-1 4.6
COC(C(=O)Nc1ccc(Br)cc1F)c1ccccc1 (configuration not stated)	none
COc1cc(CN2C(=O)C(C)ON=C2c2ccccc2F)cc(OC)c1 (configuration not stated)	none (no result: DAX1 inh-1)
Cc1nc(SCCC(=O)O)c2cc(-c3ccccc3)sc2n1	none
O=C1CC[C@@H]2CC3(C[C@@H]4CCN1[C@H]24)Nc1ccccc1NC3=NC1CCCCC1 (some centres not stated)	DAX1 inh-1 5.2
COc1ccccc1NS(=O)(=O)c1ccc(C)c(NC(=O)NCCCl)c1	DAX1 inh-1 4.4
Cc1ccccc1S(=O)(=O)Nc1nc2ccccc2nc1Cl	none
COc1ccc(Cn2ccc3ccc(-c4ccc5ccn(C(=O)C6CCC6)c5c4)cc32)cc1	none (no result: DAX1 inh-1)
COc1ccc(CCN2CCCC(CN(C)C(=O)c3cc(C)oc3C)C2)cc1 (configuration not stated)	hgDAF-12 ag 11
CCOc1ccccc1CNn1cnnc1SCC(=O)NC(C)(C)C	none
CCOc1ccccc1NC(=O)Nc1ccc(Br)cc1C	none
CCCc1cn(-c2ccc3c(c2)[C@]2(CC(=O)N(C)C2c2ccccc2)C(=O)N3CC(C)C)nn1 (some centres not stated)	none (no result: DAX1 inh-1)
CCSc1nsc(NC(=O)Nc2ccccc2F)n1	hgDAF-12 ag 11.3
Cc1c(C)c2ccc(OCC(=O)Nc3cccnc3)c(C)c2oc1=O	DAX1 inh-2 3.7
CCOC(=O)C[C@@H]1OC[C@H](C(C)C)N1S(=O)(=O)c1ccc(C)cc1	none (no result: DAX1 inh-1)
CCCCn1c(N)c(N(CCOC)C(=O)CSc2ccccc2C)c(=O)[nH]c1=O	DAX1 inh-1 5.3
CCN(C(=O)CSc1nnnn1-c1ccc(Cl)cc1)C1CCS(=O)(=O)C1 (configuration not stated)	DAX1 inh-2 4.0
FC(F)(F)c1ccc(Cl)c(CN2CCN(c3ncc(Cc4ccccc4)cn3)CC2)c1	none (no result: DAX1 inh-1)
Cc1cc(NC(=O)c2ccccc2)ncc1NC(=O)c1cccs1	none
Cc1cc(C)n2nc(S(=O)(=O)N(CC(C)C)CC(C)C)nc2n1	ssDAF12 agonist 1.0
O=C(OCC(=O)c1c[nH]c2ccccc12)c1cccc(S(=O)(=O)N2CCCCCC2)c1	ssDAF12 agonist 1.1
O=c1ccnc2n1COCS2	DAX1 inh-1 6.1
Cc1ccc(C(=O)c2ccc(C)cc2)cc1	none
COc1ccc(CCNC(=O)CSc2nnc(C(C)N(C)C)n2Cc2ccccc2)cc1OC (configuration not stated)	none
COc1cc(CCCN2C(=S)NC[C@H]2Cc2ccc(O)cc2)cc(OC)c1OC	none
CCOC(=O)c1cccc(NC(=O)c2cc3ccccc3o2)c1	hgDAF-12 ag 11.0
Cc1ccc(S(=O)(=O)Nc2ccc(-c3cn4ccc(C)cc4n3)cc2)cc1	none
CNc1nc(Nc2ccc(Br)cc2)nc(N)c1[N+](=O)[O-]	ssDAF12 agonist 1.2
CCn1c(=O)n(CC(=O)N2CCOCC2)c(=O)c2ccccc21	none (no result: DAX1 inh-1)
Cc1cc(C)c(C(=O)CN2C(=O)NC3(CCCCC3)C2=O)cc1C	hcDAF-12 act 6.2
CCC(=O)NNC(=O)c1cc(COc2cc(Cl)cc(Cl)c2)on1	none
FC(F)(F)c1ccccc1Cc1c(C2CCCCC2)nc2c3ccccc3ccn12	ssDAF12 agonist 1.7 (no result: DAX1 inh-1)
CCOC(=O)c1cc2cc3ccccc3cc2[nH]1	ssDAF12 agonist 1.0
Cc1ccccc1NC(=O)[C@@H]1CCCN1S(=O)(=O)c1cccc2cccnc12	none (no result: DAX1 inh-1, DAX1 inh-2)
O=C(O)c1cccc(N=NN2CCOCC2)c1	DAX1 inh-2 3.7 (no result: DAX1 inh-1)
Fc1ccc(-n2nnc(-c3ccccc3Cl)n2)cc1	none
O=C(Nc1c(F)c(F)c(F)c(F)c1F)OC[C@@H]1CSCCS(=O)(=O)N1	DAX1 inh-2 3.6 (no result: DAX1 inh-1)
O=C(OCC(=O)N1CCCCCC1)c1ccc(F)cc1F	none
Cn1nc(-c2ccccc2)cc1NS(=O)(=O)c1ccc(C#N)cc1	DAX1 inh-1 4.3
COC(=O)c1ccc2nc(-c3ccc(C)cc3)c(CC(C)(C)C)n2c1	none (no result: DAX1 inh-1)
COCCNC(=O)Cn1nc(-c2ccccc2)c2ccccc2c1=O	none
CCC(=O)Oc1ccc(C(=O)Nc2ccccc2C(=O)NCC(C)C)cc1	none
COc1cccc2c(=O)c3ccccc3oc12	DAX1 inh-1 4.5
CC(=O)c1ccc(OCc2cc(C(=O)NC(C)c3cnn(C)c3)no2)cc1 (configuration not stated)	none
Clc1ccc(-n2nnnc2-c2cnc3ccc(Cl)cc3c2-c2ccccc2)cc1	DAX1 inh-1 6.2
Cc1ccccc1-c1nnc(SCC(=O)N2CCCC2)o1	hgDAF-12 ag 10.6
COC(=O)c1ccc2nc(-c3ccc(C)cc3)c(Cc3cccc(F)c3)n2c1	none (no result: DAX1 inh-1)
Cc1nn2cc(-c3ncc(C(F)(F)F)cc3Cl)cnc2c1Br	hgDAF-12 ag 13.1 (no result: DAX1 inh-1)
Cc1ccccc1CN1CCCCC(NC(=O)Nc2cccc([N+](=O)[O-])c2)C1=O (configuration not stated)	none (no result: DAX1 inh-1)
NC(=O)[C@@H]1CCCN1C(=O)c1cc(COc2ccc3c(c2)CCCC3)on1	DAX1 inh-2 4.5
O=S1(=O)c2ccc(Br)cc2OC2CCCC[C@@H]2N1Cc1ccccc1 (some centres not stated)	none (no result: DAX1 inh-1)
Cc1ccc(C(=O)Nc2ccc(N3CCN(C)CC3)cc2)cc1C	DAX1 inh-1 4.7
O=C(N/N=C1\CCCc2oc(C(=O)O)cc21)c1ccccc1	ssDAF12 agonist 1.7, hgDAF-12 ag 10.8
COc1cc(C=O)ccc1OCCCOc1ccccc1[N+](=O)[O-]	ssDAF12 agonist 1.0
CN(C)S(=O)(=O)c1ccc(C(=O)Nc2nnc(SCC(=O)NCC3CCCO3)s2)cc1 (configuration not stated)	none
COc1ccc(CN2CCC(Cc3ccccc3)CC2)c(C)c1C	DAX1 inh-1 4.3
COc1ccc(C)cc1NC(=O)NNC(=O)C(C)Oc1ccc([N+](=O)[O-])cc1 (configuration not stated)	none
